In PubChem BioAssay (NCI):
The panel holds about 83,000 compounds, 20% with a hit somewhere; the sample as a whole holds those more often.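 In brief: 96-well plates, 48 h treatment, single concentration, percent growth endpoint.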 The source made the active and inactive calls. How the source made its calls: active means growth percent below 10; inactive means the rest.

Key:
Assay in all cases: NCI-60 one-dose screen, 48 h (100 = growth as untreated, 0 = no growth, -100 = all killed)
Details in all cases: 10 µM unless noted
[1] = test system: DU-145 prostate
[2] = test system: K-562 leukemia
[3] = test system: MALME-3M melanoma
[4] = test system: MDA-MB-231 breast
[5] = test system: RXF 393 renal
[6] = test system: SF-268 CNS
[7] = test system: SF-295 CNS
[8] = test system: SF-539 CNS
[9] = test system: UACC-257 melanoma
[10] = test system: M14 melanoma
[11] = test system: HCT-15 colon
[12] = test system: HT29 colon
[13] = test system: SNB-75 CNS
[14] = test system: SNB-19 CNS
[15] = test system: U251 CNS
[16] = test system: PC-3 prostate
[17] = test system: SK-MEL-5 melanoma
[18] = test system: UACC-62 melanoma
[19] = test system: LOX IMVI melanoma
[20] = test system: SK-MEL-28 melanoma

Measured: growth

O=[N+]([O-])c1ccc(N/N=C\c2cc(Cl)ccc2O)nc1
inactive: [1] 39.4% | [2] 17.8% | [3] 25.6% | [4] 48.8% | [5] 50.2% | [6] 33.3% | [7] 29.9% | [8] 29.8% | [9] 30.2% | [10] 17.1% | [11] 26% | [12] 50.9% | [13] 70.1% | [14] 44.8% | [15] 33% | [16] 24.5% | [18] 11.2% | [19] 22.6% | [20] 55.3%
active: [17] 4.09%

COc1cc2c(c(OC)c1OC)CCC(c1cccc(NC(=O)c3cccc(Cl)c3)c1)O2 (stereo not given)
inactive: [1] 102% | [2] 72% | [3] 86.6% | [4] 88% | [5] 96% | [6] 90.6% | [7] 74.4% | [8] 103% | [9] 94.2% | [10] 86.6% | [11] 83.6% | [12] 73.7% | [13] 85.6% | [14] 91.8% | [15] 91.1% | [16] 66.6% | [17] 79.6% | [18] 68.1% | [19] 96.2% | [20] 92.1%

COc1ccc(-c2cn(Cc3ccc4c(Br)cc(Br)c(O)c4n3)nn2)cc1
inactive: [1] 89.7% | [2] 39.1% | [3] 82.7% | [4] 93.9% | [5] 91.8% | [6] 91.3% | [7] 104% | [8] 101% | [9] 87.9% | [10] 83.3% | [11] 39.3% | [12] 89.5% | [13] 71.6% | [14] 96.9% | [15] 97.3% | [16] 91.4% | [17] 98.6% | [18] 95.6% | [19] 49.4% | [20] 96.3%

COC1CC(O)C2=C(CC3C(/C(C)=C\CC=C(C)C)CCC3(C)O2)C1=O (stereo not given)
inactive: [1] 101% | [2] 96.7% | [3] 102% | [4] 115% | [5] 110% | [6] 91.1% | [7] 107% | [8] 109% | [9] 95.2% | [10] 106% | [11] 110% | [12] 99.4% | [13] 107% | [14] 103% | [15] 99% | [16] 93.6% | [17] 99.2% | [18] 94.9% | [19] 106% | [20] 119%

COc1cccc(NC(=O)c2sc3nc(C)c(C(=O)c4ccccc4)cc3c2N)c1
inactive: [1] 99.9% | [2] 64.4% | [3] 81.5% | [4] 91.6% | [5] 85.8% | [6] 87.6% | [7] 67.3% | [8] 86.5% | [9] 81.5% | [10] 80.6% | [11] 87% | [12] 102% | [13] 60.8% | [14] 78% | [15] 82.8% | [16] 89.9% | [17] 93.8% | [18] 73.1% | [19] 97.8% | [20] 82.2%

COc1cc(C)cc(-c2c(-c3cc(N4CC(O)C4)nc(-c4cccnc4)n3)cnn2C)c1
inactive: [1] 89.5% | [2] 80.1% | [3] 104% | [4] 55% | [5] 77.9% | [6] 98.5% | [7] 92.8% | [8] 94.3% | [9] 109% | [10] 90.6% | [11] 77.4% | [12] 88.3% | [13] 82.5% | [14] 91.4% | [15] 91.3% | [16] 82.5% | [17] 69.8% | [18] 73.1% | [19] 52.9% | [20] 92.5%

COc1cccc(/C=C2\CCc3ccccc3C2=O)c1
inactive: [1] 97.8% | [2] 35.1% | [3] 80.7% | [4] 89.9% | [5] 90.2% | [6] 90.3% | [7] 88.9% | [8] 91.5% | [9] 80.8% | [10] 90% | [11] 87.2% | [12] 77.1% | [13] 97.4% | [14] 75.7% | [15] 83.2% | [16] 83.4% | [17] 76.8% | [18] 80.1% | [19] 80.2% | [20] 118%

C#CC#CC#CC#CC#CC#CC#CC#CC[C@@H]1OC[C@H](COC(=O)O[C@@H](C(=O)O[C@H]2C[C@@]3(O)[C@@H](OC(=O)c4ccccc4)[C@@H]4[C@]5(OC(C)=O)CO[C@@H]5C[C@H](O)[C@@]4(C)C(=O)[C@H](OC(C)=O)C(=C2C)C3(C)C)[C@@H](NC(=O)c2ccccc2)c2ccccc2)O1
inactive: [1] 24.4% | [2] 15.8% | [3] 43.7% | [4] 45.3% | [5] 22.7% | [6] 51.7% | [7] 25.3% | [8] 30.2% | [9] 55.7% | [10] 18.6% | [11] 98.8% | [13] 34.9% | [14] 38.1% | [15] 28.5% | [16] 26.1% | [17] 48.7% | [18] 35% | [19] 34.3% | [20] 52.2%
active: [12] 4.07%

O=C1C(c2c(O)[nH]c3ncccc23)=Nc2ccccc21
inactive: [1] 81.2% | [2] 85.5% | [3] 139% | [4] 78.3% | [5] 71.2% | [6] 84.4% | [7] 102% | [8] 90.9% | [9] 96.5% | [10] 93.7% | [11] 77.9% | [12] 93.8% | [13] 68.1% | [14] 96.4% | [15] 88.2% | [16] 73% | [17] 75.4% | [18] 79.6% | [19] 76.3% | [20] 123%

CN1C(=O)N(C)C2C1NN=c1s/c(=C\c3ccccc3F)c(=O)n12 (stereo not given)
inactive: [1] 15.9% | [3] 44.9% | [4] 13.2% | [6] 65.5% | [7] 14.6% | [9] 54.5% | [11] 13.3% | [14] 24.1% | [15] 14.5% | [16] 27.4% | [17] 16.7% | [18] 21% | [19] 20.6% | [20] 47.1%
active: [2] 9.52% | [5] -6.27% | [8] -23.8% | [10] 9.53% | [12] 2.25% | [13] -4.89%

NCCCCCNc1noc(Cc2c[nH]c3cc(Br)ccc23)n1
inactive: [2] 14.3% | [3] 13.5% | [4] 51.2% | [6] 54.1% | [9] 54.8% | [11] 35.7% | [14] 46.2% | [15] 11.7% | [18] 22.6% | [19] 34.9% | [20] 40.2%
active: [1] 2.36% | [5] -11.5% | [7] 7.26% | [8] -23% | [10] -26.3% | [12] 3.86% | [13] 0.268% | [16] 9.96% | [17] 9.74%

C/C(=C(\c1ccc(OCCCN(C)C)cc1)c1ccc(OC(=O)Cc2ccccc2)cc1)c1ccc(Cl)cc1
inactive: [1] 80.7% | [3] 87.6% | [4] 68.4% | [5] 69.7% | [6] 77.4% | [7] 79.1% | [8] 82% | [9] 91.5% | [11] 45.2% | [13] 77.3% | [14] 89.8% | [15] 55% | [16] 75.9% | [17] 82.7% | [18] 81.8% | [20] 76.4%
active: [2] 0.63% | [10] 7.02% | [12] 4.56% | [19] 3.29%

C=C(c1ccc(C(=O)O)c(F)c1)c1cc2c(cc1C)C(C)(C)C=CC2(C)C
inactive: [1] 94.7% | [2] 73.9% | [3] 54.4% | [4] 88% | [5] 96.9% | [6] 74.3% | [7] 66.5% | [8] 72.2% | [9] 80.5% | [10] 91.1% | [11] 79.3% | [12] 80.7% | [13] 89.9% | [14] 67.9% | [15] 65.7% | [16] 70.3% | [17] 69.7% | [18] 81.1% | [19] 81.4% | [20] 98.4%

O=C(NC1CCCCCC1)c1ccc2c(=O)n3c(nc2c1)CCCCC3
inactive: [1] 94.3% | [2] 89% | [3] 91.1% | [4] 100% | [5] 105% | [6] 110% | [7] 116% | [8] 89.2% | [9] 112% | [10] 110% | [11] 80.4% | [12] 87.3% | [13] 62.9% | [14] 102% | [15] 99.7% | [16] 92.2% | [17] 94.9% | [18] 93.6% | [19] 96.1% | [20] 108%

O=C1OCC2=C1C(c1cccc(F)c1)c1cc3c(cc1N2CCO)CCC3 (stereo not given)
inactive: [3] 50.9% | [4] 26.9% | [5] 32.3% | [6] 23.3% | [9] 90.1% | [13] 29.6% | [14] 23.9% | [15] 14.3% | [16] 24.2% | [18] 42% | [19] 16.2% | [20] 54.7%
active: [1] 2.44% | [2] 9.4% | [7] -6.45% | [8] -28.9% | [10] 7.72% | [11] 7.86% | [12] 5% | [17] -1.4%
